Screening data deposited in PubChem BioAssay by National Center for Advancing Translational Sciences (NCATS).
Sm TGR inh – qHTS Assay for the Inhibitors of Schistosoma Mansoni Peroxiredoxins; Schistosoma mansoni thioredoxin glutathione reductase (TGR), Q962Y6; purified TGR, DTNB reduction, TNB absorbance 405 nm; Potency, µM (top dose mostly 114 µM), inactives show at the top dose activity change, negative = inhibition, actives largely listed as inhibitors; 360,000 compounds, 3% hits; also: % is scaled to controls: 0 for no effect and ±100 for the full control effect; nearly all actives have a fitted effect of over 60% in size
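Kinetic colorimetric format: TGR-catalysed, NADPH-driven DTNB reduction monitored via TNB absorbance. Enzyme dispensed at 20 nM; compound exposure 15 min at room temperature before reaction start.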
Pf growth 48h – Primary qHTS for delayed death inhibitors of the malarial parasite plastid, 48 hour incubation | P. falciparum luciferase growth in erythrocytes, 48 h | Potency, µM (doses to about 28.7 µM), inactives show at the highest dose activity change, negative = inhibition, hits mostly inhibitors | 310,000 compounds, 5.9% hits | AID 504832, 2011; also: % is scaled to controls: 0 for no effect and ±100 for the full control effect
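First compound was added to culture medium, then infected red cells at 0.1% parasitemia and 2% hematocrit (final). After incubation at 37 C under 5% CO2, luciferase detection reagent was dispensed and light output recorded.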
SARS PLpro yeast – qHTS of Yeast-based Assay for SARS-CoV PLP; S. cerevisiae expressing SARS-CoV PLpro, growth rescue; Potency, µM (highest dose often 32.9 µM), inactives show at the top dose activity, positive = growth rescue, hits mostly activators; 330,000 compounds, 0.19% hits; calls by dose curve; also: 0% is about no effect; nearly all actives have a fitted effect of over 55% in size
Pf growth 96h – Primary qHTS for delayed death inhibitors of the malarial parasite plastid, 96 hour incubation | P. falciparum luciferase reporter growth, 96 h | Potency, µM (highest dose often 28.7 µM), for inactives: at the highest dose activity change, negative = inhibition, hits mostly inhibitors | 320,000 compounds, 6.9% hits; also: % is scaled to controls: 0 for no effect and ±100 for the full control effect
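Readout is luminescence from an integrated firefly luciferase in P. falciparum. Red cells, 2% hematocrit and 0.05% parasitemia final, were cultured with compound through two parasite generations (96 hours) at 37 C, 5% CO2.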
AmpC inh detg – qHTS Inhibitors of AmpC Beta-Lactamase (assay with detergent) | P00811 | AmpC hydrolysis of nitrocefin, absorbance 480 nm, 0.01% Triton | Potency, µM (doses to about 114 µM), for the others: at the top dose activity change, negative = inhibition, hits mostly inhibitors | 370,000 compounds, 0.041% hits;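 also: 0% = no-compound wells and -100% = no-enzyme wells; nearly all actives have a fitted effect of over 25% in size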
Target sequence (P00811 whole entry, looked up): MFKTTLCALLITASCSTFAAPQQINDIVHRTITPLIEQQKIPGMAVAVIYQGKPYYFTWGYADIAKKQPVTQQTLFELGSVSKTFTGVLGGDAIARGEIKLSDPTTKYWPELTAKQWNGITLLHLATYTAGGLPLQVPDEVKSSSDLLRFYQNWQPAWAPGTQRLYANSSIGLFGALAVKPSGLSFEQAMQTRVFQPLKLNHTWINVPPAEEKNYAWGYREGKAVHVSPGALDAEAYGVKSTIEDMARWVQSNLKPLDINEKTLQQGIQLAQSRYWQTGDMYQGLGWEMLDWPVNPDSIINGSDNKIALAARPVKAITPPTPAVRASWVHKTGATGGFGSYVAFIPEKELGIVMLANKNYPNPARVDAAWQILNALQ
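AmpC (5.3 nM in the dispensed reagent) in 20 mM phosphate pH 7.0 with 0.01% (detergent screen) or 0.0001% Triton X-100 was preincubated with compounds for 15 min at room temperature. Nitrocefin was then added from an 800 uM solution, and hydrolysis was followed at 480 nm.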
AmpC no deterg – qHTS Inhibitors of AmpC Beta-Lactamase (assay without detergent); 330,000 compounds, 0.52% hits; AID 485341, 2010; Potency, µM (doses to about 57.1 µM), for inactives: at the highest dose activity change, negative = inhibition, most hits filed as inhibitors; AmpC nitrocefin hydrolysis, absorbance 480 nm, 0.0001% Triton;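 also: plate controls were no compound for no effect and no enzyme for full effect; nearly all actives have a fitted effect of over 20% in size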
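AmpC (5.3 nM in the dispensed reagent) in 20 mM phosphate pH 7.0 with 0.01% (detergent screen) or 0.0001% Triton X-100 was preincubated with compounds for 15 min at room temperature. Nitrocefin was then added from an 800 uM solution, and hydrolysis was followed at 480 nm.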
An asterisk follows results filed as active; ? = inconclusive; · = not tested or not shown; [ ] = remark or other dose. Shown are actives, neighbours in structure and some others; about 12% of the full set was active somewhere. Unless noted, calls follow the shape of the dose curve; as a rule, active = well fitted curve in the direction sought with a large enough effect; inconclusive = small, poorly fitted or top-dose-only effect, or another doubt; inactive = no such curve, though single readings can be large; an effect the other way counts as inactive or inconclusive. Potency is read from the fitted curve at half-maximal effect.

SMILES | Sm TGR inh | Pf growth 48h | SARS PLpro yeast | Pf growth 96h | AmpC inh detg | AmpC no deterg
C/C(=N\NC(=O)c1cc(-c2ccccc2C)nc2ccccc12)c1cccnc1 | 0.1% | 1.85µM* | -2.8% | ? | ? | -18.7%
CCOC(=O)CC(=O)CSc1ncnc2c1oc1ccccc12 | 31.0% | -14.6% | -3.9% | · | -0.7% | -3.2%
Cc1ccc2c(c1)N(S(=O)(=O)c1ccc(CN3C(=O)c4cccnc4C3=O)s1)CCO2 | 3.1% | 24.7% | -8.3% | 4.15µM* | 0.5% | 57.8%
CCn1c2ccccc2c2cc(NC(=O)c3cccc(OC)c3OC)ccc21 | 1.5% | -14.6% | -23.8% | 4.15µM* | ? | -24.7%
Cc1cc(C(=O)OCC(=O)N2CC(C)CC(C)C2)c(C)o1 (stereo not drawn) | 25.1µM* | -9.6% | 1.8% | ? | -10.3% | 34.1%
O=C(C1CCCCC1)N1CCN(c2ccnc3cc(Cl)ccc23)CC1 | 3.7% | 1.85µM* | -4.5% | 3.29µM* | -7.4% | 90.6%
CCc1cccc(C)c1NC(=O)Cn1c(=O)cc(C(F)(F)F)c2c(C)nn(C)c21 | -2.6% | · | · | · | 18.6% | ·
O=C(CSc1cc(Cl)ccc1Cl)NCC1CCCO1 (stereo not drawn) | 1.1% | 13.7% | 5.5% | 10.4µM* | -2.3% | -14.3%
CC1=C(C(=O)OCc2ccccc2)C(c2ccccc2)NC(=O)N1CCCC(=O)O (stereo not drawn) | -6.7% | ? | 0.3% | ? | -13.3% | -6.6%
CSc1ccc(CCNC(=O)NCc2noc3ccccc23)cc1 | -1.9% | · | · | · | 2.5% | ·
NC(=O)CS(=O)(=O)c1ccc(Cl)cc1 | 7.7% | 43.0% | -0.4% | 6.1% | 3.1% | -7.7%
Cc1cc(C(=O)CSc2nncs2)c(C)n1-c1ccc2c(c1)OCO2 | -29.8% | ? | -9.1% | · | ? | 0.282µM*
O=C(O)c1cccc(-c2noc(-c3ccccc3F)n2)c1 | · | 0.301µM* | · | ? | · | ·
COc1cccc(C(=O)NC2CCN(CC(=O)Nc3c(C)cc(C)cc3C)CC2)c1 | 11.5% | ? | -0.6% | 32.7% | 3.3% | 64.8%
C[C@@H]1C[C@H](O)c2cc(Cl)ccc2N1 | 39.8µM* | -16.0% | -0.2% | 3.9% | -1.8% | -12.7%
Cc1ccc2c(COn3nnc4ccc(S(=O)(=O)N(C)C)cc43)cc(=O)oc2c1C | -4.7% | 4.5% | 0.0% | 10.4µM* | -5.4% | -0.6%
O=C(Nc1c(C(=O)N2CCOCC2)oc2ccccc12)c1cccc([N+](=O)[O-])c1 | -20.9% | -4.0% | -1.8% | 13.1µM* | -10.6% | -1.3%
CCOC(=O)N1CCN(S(=O)(=O)c2ccc(C(=O)Nc3sc4c(c3C(N)=O)CC(C)(C)NC4(C)C)cc2)CC1 | 14.0% | 11.7µM* | 12.2% | ? | 3.8% | 176.2%
CC1c2cccn2CCN1S(=O)(=O)c1ccc(F)cc1 (stereo not drawn) | ? | ? | -1.2% | -17.0% | -2.5% | -13.7%
Cc1cc2ccccc2n1CCNC(=O)c1ccc(S(=O)(=O)N2CCOCC2)cc1 | ? | 4.15µM* | 1.5% | 0.0% | ? | 77.1%
COc1ccc(-c2ccc([C@H]3[C@H]4C=CC[C@@H](C)[C@@H]4C(=O)N3Cc3ccccc3)c(F)c2)cc1 | -18.8% | 11.7µM* | -4.6% | ? | -0.2% | 32.3%
CCn1c(SCc2ccc(F)cc2Cl)nnc1-c1nonc1NC(C)=O | 0.1% | · | · | · | 2.9% | ·
Cc1ccc2c(CN3CCCCC3)cc(=O)oc2c1 | ? | 34.9% | 0.1% | 18.8% | -5.3% | -14.1%
Cc1ccccc1C(=O)NC(=S)NCc1ccccc1 | 22.4µM* | -12.6% | 14.5% | -4.4% | ? | -32.6%
CC(=O)c1c(-c2ccccc2)[nH]c2ccccc12 | -17.8% | 3.0% | -5.8% | ? | ? | -20.1%
SMILES | Sm TGR inh | Pf growth 48h | SARS PLpro yeast | Pf growth 96h | AmpC inh detg | AmpC no deterg
CCOc1ccc(S(=O)(=O)N2CCCCC2)cc1NC(=O)C1CSC2(C)CCC(=O)N12 (stereo not drawn) | 0.2% | 1.04µM* | -11.8% | ? | ? | 79.5%
CCOC(=O)c1[nH]nc2c1C(=O)N(CC)C2=O | 11.3% | 20.2% | 8.3% | 71.4% | -12.2% | -11.2%
CCc1ccc(-n2nc3ccc(NC(=O)c4cc(Cl)c(OC)c(Cl)c4)cc3n2)cc1 | 0.8% | · | · | · | -1.0% | ·
O=C(C(=O)N1CCN(c2ccccc2)CC1)c1cn(CC(=O)N2CCCCCC2)c2ccccc12 | -3.9% | 9.28µM* | ? | ? | -0.2% | 97.5%
CC[C@]12c3[nH]c4ccc(OC)cc4c3CCN1C(=O)C(CC(=O)NCCc1ccccn1)C[C@@H]2C(=O)N1CCN(C(=O)C2CC2)CC1 (stereo partly drawn) | · | · | -3.1% | · | · | 75.2%
O=C(NCc1ccccn1)c1ccc(Cn2cc(Br)cn2)o1 | ? | -12.6% | -0.3% | 8.5% | -1.3% | ?
C=CCn1c(SCC(=O)NC23CC4CC(CC(C4)C2)C3)nc2cc(C(=O)O)ccc2c1=O | -8.9% | 2.94µM* | 2.6% | 4.65µM* | ? | -34.7%
COc1ccccc1CNC(=O)N1CCN(c2ccccc2Cl)CC1 | -7.1% | ? | -3.6% | ? | -5.9% | -6.2%
COc1ccc(Cl)cc1NC(=O)C(C)NC(c1ccccc1)c1ccccc1 (stereo not drawn) | 4.2% | 13.1µM* | 11.6% | 2.94µM* | ? | -10.2%
CCN(Cc1ccccc1)S(=O)(=O)c1ccc2c(c1)CC(C)N2C(=O)C1CCC1 (stereo not drawn) | -0.9% | · | · | · | 0.8% | ·
O=C(NCCCc1ccccc1)[C@@H]1Cc2ccccc2CN1 | 0.1% | 6.7% | 0.4% | 10.2% | -1.7% | -24.4%
CC1=CC(C)(C)Nc2ccc(Cc3ccc4c(c3)C(C)=CC(C)(C)N4)cc21 | 3.98µM* | ? | -2.6% | ? | 12.6% | -28.6%
CNC(=S)NCCCc1ccccc1 | -0.2% | -2.5% | 0.4% | 5.22µM* | -1.7% | -14.5%
COC(=O)CC(c1ccc(F)cc1)n1c(C)ccc1C (stereo not drawn) | ? | ? | -3.2% | 13.1µM* | 6.9% | 3.9%
CCOC(=O)c1c(C)[nH]c(C)c1S(=O)(=O)N1CCC(C(=O)Nc2cc(Cl)ccc2OC)CC1 | -5.0% | · | · | · | -0.6% | ·
N=c1c2c(-c3ccccc3)c(-c3ccccc3)n(Cc3ccco3)c2ncn1CCCn1ccnc1 | -6.6% | 1.85µM* | -19.3% | ? | 1.5% | 101.8%
